From PubChem BioAssay AID939 (National Center for Advancing Translational Sciences (NCATS), 2007) come the findings set out here.

The nature of assay [1]: Confirmation Concentration-Response Assay for Agonists of the Thyroid Stimulating Hormone Receptor. For activation: % of control where 0% means no effect. Conditions: HEK293 TSHR-CNG cells, membrane potential dye, cAMP; measured here: parental HEK293 counter-screen max. In outline:
(§1)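 HEK 293 cells stably expressing TSHR and a cAMP-gated CNG channel; membrane potential dye with 100 uM RO 20-1724, compound added 30 min before fluorescence read (590 nm emission). Parental CNG-only HEK 293 cells served as counter-line.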
(In general: A counterscreen serves to expose hits that act by an unwanted route or on another target.)

Assay [2] addresses Thyrotropin receptor (Homo sapiens) (UniProt P16473). The description is as above. Conditions: HEK293 TSHR-CNG cells, membrane potential dye, cAMP; series mostly up to 25.6 µM. In outline: as §1

The structures appear in SMILES notation. Results filed as inconclusive are left out. Activity calls are given as the source filed them. Calls come from the whole dose curve; as a rule, active = well fitted activation curve with a large enough effect in the main read-out, with a control signal flat; inconclusive = small, poorly fitted or top-dose-only effect, or effect the other way, or a change in a side signal; inactive = no such curve, though single readings can be large or run the other way.
Potency is the fitted concentration of half-maximal effect.

Sequence of Thyrotropin receptor (Homo sapiens) (P16473 whole entry, looked up): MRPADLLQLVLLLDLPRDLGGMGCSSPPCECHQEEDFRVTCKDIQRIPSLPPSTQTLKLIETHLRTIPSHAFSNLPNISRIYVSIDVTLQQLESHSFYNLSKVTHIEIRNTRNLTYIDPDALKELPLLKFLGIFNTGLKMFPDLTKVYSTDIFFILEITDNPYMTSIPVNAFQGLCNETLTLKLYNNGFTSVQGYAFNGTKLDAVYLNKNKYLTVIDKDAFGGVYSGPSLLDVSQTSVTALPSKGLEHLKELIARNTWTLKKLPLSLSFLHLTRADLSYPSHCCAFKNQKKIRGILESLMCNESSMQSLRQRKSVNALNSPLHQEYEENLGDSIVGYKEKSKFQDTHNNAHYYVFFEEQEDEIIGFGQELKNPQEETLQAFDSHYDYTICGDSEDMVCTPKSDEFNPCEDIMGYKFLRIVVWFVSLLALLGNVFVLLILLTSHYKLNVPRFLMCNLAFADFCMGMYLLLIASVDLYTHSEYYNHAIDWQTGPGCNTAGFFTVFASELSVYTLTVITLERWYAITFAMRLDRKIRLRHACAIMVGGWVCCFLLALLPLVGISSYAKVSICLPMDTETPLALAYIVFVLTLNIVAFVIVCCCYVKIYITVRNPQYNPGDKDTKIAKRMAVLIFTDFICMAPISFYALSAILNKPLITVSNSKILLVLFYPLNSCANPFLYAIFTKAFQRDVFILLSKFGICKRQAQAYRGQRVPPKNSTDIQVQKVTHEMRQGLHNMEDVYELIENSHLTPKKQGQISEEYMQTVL

As for `Cc1ccccc1NC(=O)N1C2CCCC1CC(NC(=O)C1CC1)C2` (configuration not stated), the max response in assay [1] stood at 20.1%. In addition, the Potency result in assay [2] was “inactive”.

Turning to `Cc1cc(-n2c(C)cc(C(=O)CSc3nnnn3-c3ccc(Cl)cc3)c2C)no1`, in assay [1], the max response was 13.5%.

For `O=c1c2ccccc2ncn1-c1ccc2c(c1)OCCO2`, the max response in assay [1] was determined as 6.03%.

As for `COC(=O)C1=C(C)OC(N)=C(C#N)C1C1CCCCC1` (configuration not stated), the max response in assay [1] was 16.5%. In addition, in assay [2], the Potency is 6.31 µM (active).

As for `O=C(COC(=O)C12CC3CC(CC(C3)C1)C2)NCc1ccco1`, in assay [1], the max response was -5.29%.

Regarding `CCOC(=O)CSc1nnc(NC(=O)c2cccc(S(=O)(=O)N3CCCCC3)c2)s1`, the max response in assay [1] was -6.14%. Besides, in assay [2], the Potency entry was “inactive”.

`Cc1ccccc1-n1nc(C)c2cc(C(=O)N3CCN(S(=O)(=O)c4ccc(F)cc4)CC3)sc21`: the max response in assay [1] was -1.22%. Also, the Potency result in assay [2] was “inactive”.

`Cc1cc(Cl)c(S(=O)(=O)Nc2ccc3c(c2)OCO3)cc1OCC(N)=O`: the max response in assay [1] is -8.28%. Further, in assay [2], the Potency result is “inactive”.

For `Cc1nc2ccc(Br)cn2c(=O)c1Cl`, the max response in assay [1] was -3.12%.

Turning to `O=C1C2C3CCCC3=C3CCCC3C2C(=O)N1c1ccc(Cl)cc1` (configuration not stated), in assay [1], the max response is -8.66%. The Potency in assay [2] was 1.58 µM (active).

In the case of `COCCNC(=O)C(c1ccccc1)N(Cc1cccs1)C(=O)Cn1nnc2ccccc21` (configuration not stated), the max response in assay [1] was found to be 6.98%. The Potency result in assay [2] is “inactive”.

As to `Cc1cccc(NC(=O)CSc2nnc(-c3ccccc3)n2N)c1C`, in assay [1], the max response was -2.22%. Moreover, the Potency entry in assay [2] is “inactive”.

Regarding `CCS(=O)(=O)N1CCN(C(C)CCc2ccccc2)CC1` (configuration not stated), the max response in assay [1] is -2.55%. The Potency entry in assay [2] is “inactive”.

Consider `Cc1onc(-c2ccccc2)c1C(=O)N1CCCSC1=Nc1ccccc1`, for which, in assay [1], the max response stood at 18.9%. Moreover, in assay [2], the Potency was 7.94 µM (active).

For the compound `CN(Cc1ccco1)C(=O)Cn1c(=O)oc2cc(S(=O)(=O)NCc3ccccc3)ccc21`, the max response in assay [1] is -3.7%. Further, the Potency in assay [2] is 12.6 µM (active).

With `COc1cc(OC)cc(-c2nnc(SCC(=O)N(C(C)C)C(C)C)o2)c1`, the max response in assay [1] was determined as 16.6%. The Potency in assay [2] was 12.6 µM (active).

Take `O=C(CN(Cc1ccccc1Cl)C(=O)Cn1nnc(-c2cccs2)n1)NCC1CCCO1` (configuration not stated): the max response in assay [1] is 8.66%. Also, the Potency entry in assay [2] is “inactive”.

Consider `COC(=O)C1=C(C)OC(N)=C(C#N)C1c1c(C)nn(-c2ccccc2)c1Cl` (configuration not stated), for which, in assay [1], the max response turned out to be 6.03%. For the same compound, the Potency in assay [2] was 7.94 µM (active).

Consider `Nc1cc(CN2C(=O)c3ccccc3C2=O)cc(Cl)c1O`, for which, in assay [1], the max response amounted to 4.5%. Besides, the Potency result in assay [2] is “inactive”.

For `O=S(=O)(c1ccccc1)N1CCN(C2CCN(Cc3ccccc3)CC2)CC1`, the max response in assay [1] turned out to be 0.84%. The Potency entry in assay [2] was “inactive”.

On to `NC(=O)c1nsc(C(=O)N(CC(=O)NCc2ccc3c(c2)OCO3)C2CCCC2)c1N`, for which the max response in assay [1] is 7.46%.

On to `O=C(Nc1ccc(N2CCOCC2)cc1)C1CC1`, for which, in assay [1], the max response is 5.07%.

Consider `CCOc1ccc(N(C(C)C(=O)Nc2ccc(OC)cc2)S(C)(=O)=O)cc1` (configuration not stated), for which the max response in assay [1] is -4.4%. Moreover, the Potency result in assay [2] was “inactive”.

Turning to `COc1ccc(S(=O)(=O)NCCC(=O)NCc2ccc(F)cc2)cc1`, the max response in assay [1] is -8.89%.

As to `Cc1ccc(N(CC(=O)NCc2ccco2)S(=O)(=O)c2ccccc2)cc1`, the max response in assay [1] is -6.79%.

For `COc1cc2c(N3CCOCC3)cc(O)c(CC(=O)Nc3ccccc3)c2cc1OC`, the max response in assay [1] was -10.7%. The Potency entry in assay [2] was “inactive”.

Regarding `CCn1c(=O)c(C(=O)CN2CCCc3ccccc32)c(N)n(Cc2ccccc2)c1=O`, in assay [1], the max response was -16.6%. In assay [2], the Potency entry is “inactive”.

Turning to `CCOC(=O)N1CCC(NC(=O)c2ccc(CNS(=O)(=O)c3ccc(F)cc3)cc2)CC1`, the max response in assay [1] came out at 8.37%.

As for `CCSCCOC(=O)C1=C(C)N(C)C(=O)NC1c1cc(OC)ccc1OC` (configuration not stated), the max response in assay [1] stood at 7.65%.

Regarding `COc1ccc(C2Nc3ccccc3C(=O)N2Cc2ccco2)cc1COc1ccc(NC(C)=O)cc1` (configuration not stated), the max response in assay [1] was determined as 21.9%. The Potency in assay [2] is 0.631 µM (active).

`CSc1nc(NC(C)(C)C)nc(Oc2ccc(=O)[nH]n2)n1`: the max response in assay [1] was -2.82%. In assay [2], the Potency entry was “inactive”.

For the compound `O=C1N(c2ccccc2)C2CS(=O)(=O)CC2N1c1ccc(Cl)c(Cl)c1` (configuration not stated), the max response in assay [1] is -23.3%. Further, the Potency entry in assay [2] is “inactive”.

Take `COc1cccc(C(c2nnnn2Cc2ccccc2)N2CCN(C(=O)c3ccco3)CC2)c1OC` (configuration not stated): the max response in assay [1] was -3.51%. The Potency entry in assay [2] is “inactive”.

For the compound `CCOC(=O)c1cnc(-n2nc(C)cc2C)nc1-n1nc(C)cc1C`, the max response in assay [1] is -6.3%. Besides, in assay [2], the Potency result was “inactive”.

Consider `Cc1onc(-c2ccccc2Cl)c1C(=O)Nc1ccc(-n2nncc2-c2ccco2)cc1`, for which the max response in assay [1] is -3.47%. Moreover, the Potency in assay [2] was 12.6 µM (active).

As for `CC(c1ccco1)N(C(=O)c1ccc(Cl)s1)c1ccccn1` (configuration not stated), the max response in assay [1] amounted to 8.8%. In addition, the Potency in assay [2] is 7.94 µM (active).

For `Cc1occc1-c1nnc(SCC(=O)Nc2ccccc2)n1C(C)c1ccccc1` (configuration not stated), the max response in assay [1] is -10%. Moreover, in assay [2], the Potency is 12.6 µM (active).

In the case of `CCc1ccc(-c2nc(CN3CCC(C(=O)N4CCN(c5ccccc5)CC4)CC3)c(C)o2)cc1`, the max response in assay [1] was found to be 12.8%. In addition, the Potency entry in assay [2] is “inactive”.

For the compound `COc1cc(NC(=O)c2cc(-n3cnnc3)ccc2Cl)cc(OC)c1`, the max response in assay [1] is -1.27%. The Potency entry in assay [2] was “inactive”.

Consider `C=CCn1c(COc2ccccc2F)nnc1SCC(=O)N1CC(=O)Nc2ccccc21`, for which the max response in assay [1] is -6.56%. For the same compound, the Potency result in assay [2] is “inactive”.

`CCN(c1ccccc1)S(=O)(=O)c1ccc(Oc2ccc(-n3ccnc3)cc2)nc1`: the max response in assay [1] was -1.61%. Moreover, in assay [2], the Potency entry was “inactive”.
